AC50 and outcome data for 16 compounds are collected here from PubChem BioAssay (EPA / NIEHS).

Several values for one entry are separate records, joined by “and”; a condition that tells them apart may be missing. Equal values may be shown once. Results filed as inconclusive are left out. Activity calls are given as the source filed them. Rule for the calls: active = hit-call score of the fitted dose curve at least 0.9, where 1 is the maximum; inconclusive = response in the unintended direction; inactive = score below 0.9.

The assay in a line: CCTE_Shafer_MEA_dev_LDH: CCTE's Lactate Dehydrogenase Assay for Cytotoxicity in the Neural Network Formation Assay, Shafer Lab (AID 2284068).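 Note: exposure for twelve days from plating with re-dosing on DIV 5 and 9.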 As to the method: CCTE_Shafer_MEA_dev assay is conducted using Axion Biosystems 48 well microelectrode array (MEA) plates and Maestro recording system. Each well of the MEA plate contains a grid of 16 microelectrodes embedded in the culture surface. Electrically active cells, such as neurons, can be cultured over the electrodes, and electrical activity in these cells can be recorded extracellularly. The spontaneous firing of neurons is captured from each electrode on a microsecond timescale providing both temporally and spatially precise data. […] The CCTE_Shafer_MEA_dev assay uses primary cultures of rat cortical neurons. Recordings are made on days post-plating 5, 7, 9 and 12. As these cultures mature over time, neural networks develop functional activity and form cohesive networks in which electrical activity can be highly coordinated. CCTE_Shafer_MEA_dev_LDH is 1 of 19 assay components of the CCTE_Shafer_MEA_dev assay. It measures the lactate dehydrogenase enzyme activity using spectrophotometry.Data from the assay component CCTE_Shafer_MEA_dev_LDH was analyzed into 1 assay endpoint. This assay endpoint, CCTE_Shafer_MEA_dev_LDH, was analyzed in the positive analysis fitting direction relative to DMSO as the negative control and baseline of activity. Using a type of viability reporter, loss-of-signal activity can be used to understand cell viability.
On the day prior to culture, each well was coated thoroughly with 150 uL of 0.05% polyethyleneimine (PEI, Sigma Cat P3143) in 50 mM HEPES (Sigma Cat H7523) at a pH of 8. The plate was incubated at 37C for one hour. PEI was rinsed out with 500 uL of sterile water three times. Plates were stored at 4C until the day of culture. This culture was plated at a seeding density of 1.5 x 10^5 cells/well on a 48-well MEA plate, prepared as described above. Cells were administered via a 25 uL media/laminin ([…]; Sigma Cat L2020-1MG) drop directly onto the microelectrode array, as adding the cells with the laminin results in better attachment than pre-coating with laminin. After 2 hours, an additional 475 uL of cortical media was added and the cells returned to the incubator. Exposure starts at day 0 of plating and is continued over twelve days of network development until the experiment is terminated. Cells are fed with fresh medium on DIV 5 and 9, following the recordings on those days. The entire volume of media in the well is exchanged and any vehicle or compound treatment is renewed. Complete details are found in OP-NHEERL/ISTD/SBB/TJS/2015-03-r0 (available on request, email shafer.tim@epa.gov). Measurement of the electrical activity is non-invasive, and recordings can be made from the same plate over multiple different days of the culture. In cortical neurons, this allows for the measurement of extracellular action potentials over the period during which networks form in the MEA plate.
On to `CCOP(=S)(OCC)SCSC(C)(C)C`, for which the AC50 was 15.1 µM (active) and 29.5 µM (active).

For the compound `NS(=O)(=O)C(F)(F)C(F)(F)C(F)(F)C(F)(F)C(F)(F)C(F)(F)C(F)(F)C(F)(F)F`, the AC50 was 27.6 µM (active) and 23.6 µM (active).

`Oc1ccc(C(c2ccc(O)cc2)(C(F)(F)F)C(F)(F)F)cc1`: the AC50 was 10 µM (active) and 13.1 µM (active).

For `ClC1=C(Cl)[C@]2(Cl)[C@@H]3[C@H]4C[C@H]([C@@H]5O[C@H]45)[C@@H]3[C@@]1(Cl)C2(Cl)Cl`, the call was inactive.

For `O=S(=O)(O)C(F)(F)C(F)(F)C(F)(F)C(F)(F)F`, the outcome was inactive.

For `O=S(=O)(O)C(F)(F)C(F)(F)C(F)(F)C(F)(F)C(F)(F)C(F)(F)F`, the call was inactive.

Consider `CO/C=C(/C(=O)OC)c1ccccc1COc1cccc(C(F)(F)F)n1`, for which the AC50 was 122 nM (active) and 665 nM (active).

Consider `ClC1=C(Cl)[C@]2(Cl)[C@@H]3[C@@H](Cl)[C@H]4O[C@H]4[C@@H]3C1(Cl)C2(Cl)Cl`, for which the AC50 was 22.5 µM (active).

Regarding `ClC(Cl)=C(c1ccc(Cl)cc1)c1ccc(Cl)cc1`, the AC50 is 5.14 µM (active).

Take `Clc1ccc(C(c2ccccc2Cl)C(Cl)(Cl)Cl)cc1` (stereo unspecified): the concentration at half-maximal activity (AC50) is 2.38 µM (active).

Consider `O=C(O)C(F)(F)C(F)(F)C(F)(F)C(F)(F)C(F)(F)C(F)(F)C(F)(F)C(F)(F)F`, for which the call was inactive.

Turning to `c1cc2ccc3cccc4ccc(c1)c2c34`, the compound was called inactive.

Take `C=CC(N)=O`: the compound was called inactive.

Take `O=C(O)C(F)(F)C(F)(F)C(F)(F)C(F)(F)C(F)(F)F`: the outcome was inactive.

As to `ClC1=C(Cl)[C@]2(Cl)[C@@H]3[C@@H]4C[C@@H]([C@H]5O[C@@H]45)[C@@H]3[C@@]1(Cl)C2(Cl)Cl`, the AC50 is 11.3 µM (active).

Regarding `COc1ccc(O)c(C(C)(C)C)c1`, the result was inactive.
